USP30 block: human USP30 deubiquitinase inhibition; 47,000 compounds, 5.3% hits; Q70CQ3; purified USP30, Ub-rhodamine cleavage fluorescence; inhibition, % at 25 µM; AID 1645860
USP17 block: human USP17-like deubiquitinase inhibition. A8MUK1. purified USP17, Ub-rhodamine cleavage fluorescence, 3 h. inhibition, % at 50 µM. 47,000 compounds, 6.5% hits
USP28 inh: blocks human USP28 ubiquitin-rhodamine cleavage; Q96RU2; purified USP28, Ub-rhodamine cleavage fluorescence, 30 min; inhibition, % at 25 µM; 47,000 compounds, 3% hits
USP8 inh: human USP8 deubiquitinase inhibition; P40818; purified USP8, Ub-rhodamine cleavage fluorescence, 30 min; inhibition, % at 20 µM; 47,000 compounds, 4.2% hits; AID 1645853
A number is an active result; 0 = inactive; - = no result shown. Most compounds without a hit are left out; they make up all but 13% or so of the library. Rule as the data show it: active = inhibition above about 30%; inactive = the rest.

SMILES | USP30 block | USP17 block | USP28 inh | USP8 inh
CC1(C(=O)NC2CCCCC2)CN(S(C)(=O)=O)CC(=O)N1c1ccc(F)cc1 (configuration not stated) | 0 | 0 | 0 | 0
Cn1nc(C(=O)N2CCCC2)c2c1CCN(C(=O)CCC(=O)NCc1ccccc1)C2 | 0 | 0 | 0 | 0
COc1nc2cc(C)ccc2cc1-c1noc(-c2ccncc2)n1 | 0 | 0 | 0 | 0
COc1ccc(OC)c(-n2nnnc2SCc2ccccn2)c1 | 0 | 0 | 0 | 0
O=C(O)Cc1ccc(NC(=O)C2Cc3ccccc3C(=O)O2)cc1 (configuration not stated) | 0 | 0 | 0 | 0
Cc1nc(-n2cccc2)sc1C(=O)NC1CCCC1 | 0 | 0 | 0 | 0
COc1ccc(-n2ccc(=O)c(-c3nc(-c4ccccc4C)no3)n2)cc1 | 38 | 0 | 0 | 34
CC(C)(Oc1ccc(Cl)cc1)C(=O)NCc1nnnn1-c1ccc(F)cc1 | 0 | 0 | 30.7 | 0
CCc1nc(SCC(=O)N2CCCc3ccccc32)c2oc3ccccc3c2n1 | 0 | 40 | 0 | 0
CC1(C(=O)Nc2ncc(Cc3cccc(Cl)c3)s2)Cc2ccccc2C(=O)O1 (configuration not stated) | 0 | 0 | 0 | 0
Cc1ccc(Oc2ccccc2NC(=O)CSc2nc(N)nc(N)n2)cc1 | 0 | 43 | 0 | 0
Cc1ccc(CNC(=O)c2ccc(N3C(=O)[C@@H]4Cc5ccccc5CN4C3=O)cc2)cc1 | 49 | 62 | 0 | 0
COc1ccc(NC(=O)C2CCCN(S(=O)(=O)N3CCC(C)CC3)C2)cc1OC (configuration not stated) | 0 | 0 | 0 | 0
CN1C(C(=O)NCCN2CCOCC2)=CC(c2ccco2)=NS1(=O)=O | 0 | 0 | 0 | 0
O=S(=O)(c1ccccc1)N1CCN(c2ccc(-c3cccnc3)nn2)CC1 | 0 | 48.6 | 0 | 0
Cc1cc(C(=O)NCC2CCCO2)c2cccc(C)c2n1 (configuration not stated) | 0 | 0 | 0 | 0
CSc1ncc2c(=O)n(CC(=O)Nc3cc(Cl)ccc3C)cnc2n1 | - | 0 | - | 0
COc1ccc2ncc(C#N)c(N3CCC(C(=O)N4CCCCC4)CC3)c2c1 | 0 | 0 | 0 | 0
Cc1cccc(NC(=O)c2ccn(COc3ccc(F)cc3)n2)n1 | 0 | 0 | 0 | 0
CC(Sc1nc2ccccc2[nH]1)C(=O)Nc1ccc2c(c1)OCCO2 (configuration not stated) | 0 | 0 | 0 | 0
O=C(c1ccncc1)N1C[C@H]2C[C@H]3[C@](C1)(CN(Cc1cccc(Cl)c1)S3(=O)=O)O2 | 0 | 0 | 0 | 0
Cn1c(SCC(=O)Nc2ccc(N3CCOCC3)cc2)nnc1-c1ccco1 | 0 | 0 | 0 | 0
CCN(CC)C(=O)c1nc2c(s1)CCN(C(=O)c1cnc(C)cn1)CC2 | 0 | 0 | 0 | 0
O=C(Nc1ccc(F)cc1F)c1cc(-c2ccccn2)n[nH]1 | 0 | 0 | 0 | 52.2
O=C(Nc1ccc2nccnc2c1)c1cccc(C(F)(F)F)c1 | 76 | 0 | 32 | 0
SMILES | USP30 block | USP17 block | USP28 inh | USP8 inh
O=C(NCc1ccc(F)cc1F)c1c(O)c2cnn(Cc3ccccc3)c2[nH]c1=O | 0 | 0 | 0 | 0
Cc1nnc(Sc2cc(C(=O)NCCN3CCCC3)c3ccccc3n2)s1 | 0 | 52 | 0 | 0
Cc1nc2sccn2c1-c1nc(-c2cc(Cl)ccc2Cl)cs1 | 45.7 | 49.5 | 0 | 0
COc1ccc(NC(=O)C2CCCN(S(=O)(=O)N3CCC(C)CC3)C2)cc1 (configuration not stated) | 0 | 38 | 0 | 0
c1ccc(CNc2nn3c(-c4ccncc4)cnc3s2)cc1 | 0 | 51.3 | 0 | 0
Cc1nc(-c2cccs2)cc(-c2cccc(Cl)c2)c1C#N | 37 | 0 | 0 | 0
O=C(Nc1ccccc1)C1CCCN(c2cnc3nccnc3c2)C1 (configuration not stated) | 0 | 0 | 0 | 0
CN(CC(=O)NCCc1ccccc1)c1nnc(N2CCCCC2=O)s1 | 0 | 0 | 0 | 0
Cc1ccc(COc2cc(C(=O)NC(C)C)c3ccccc3n2)cc1 | 34.8 | 0 | 0 | 0
CCOC(=O)c1cnc(C(F)(F)F)nc1Sc1n[nH]c(-c2cccs2)n1 | 0 | 86 | 0 | 0
COc1ccc(OC)c(CC(=O)NC2CC3(CCOCC3)Oc3ccccc32)c1 (configuration not stated) | 44 | 0 | 0 | 0
COC(=O)c1cn(CC(=O)N2CCCc3ccccc32)c2ccccc12 | 0 | 40.7 | 0 | 0
O=C(Cn1cnc2cc([N+](=O)[O-])ccc2c1=O)c1c[nH]c2ccccc12 | 0 | 0 | 0 | 0
COc1ccc(-c2nc(SCC(=O)Oc3c(C)cccc3C)n3[nH]c(=O)cc3n2)cc1 | 0 | 0 | 0 | 83
COc1ccc(C(=O)NCc2csc3ccccc23)cc1 | 64 | 0 | 35 | 0

High-throughput results deposited in PubChem BioAssay by Buhrlage Lab, Dana-Farber Cancer Institute and Novartis Institutes for BioMedical Research (Cambridge, Mass).
